9 compounds from PubChem BioAssay (Tox21) can be followed below.

A short description of test [1]: qHTS assay to identify small molecule agonists of the constitutive androstane receptor (CAR) signaling pathway - cell viability counter screen (AID 1224836). Further: nearly all actives have a fitted effect of over 45% in size. Further: potency means the concentration at half of the fitted maximal effect. The gist of the method:
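HepG2 cells stably carrying hCAR and a CYP2B6-2.2kb reporter; 15-concentration compounds plus PK11195 (final 0.75 uM), 23 hr at 37 C/5% CO2. Viability read by CellTiter-Fluor fluorescence.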

The nature of test [2]: qHTS assay to identify small molecule antagonists of the constitutive androstane receptor (CAR) signaling pathway - cell viability counter screen (AID 1224837). Further: nearly all actives have a fitted effect of over 45% in size. Further: potency means the concentration at half of the fitted maximal effect. In a few lines: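 In quantitative HTS format, compounds at 15 concentrations were applied to HepG2 cells double-transfected with hCAR and CYP2B6-2.2kb under 50 nM CITCO stimulation; live-cell protease activity was read after 23 hr via CellTiter-Fluor.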
In general terms: Quantitative high-throughput screening tests each substance at several concentrations.

Test [3] deals with Nuclear receptor subfamily 1 group I member 3 (Homo sapiens) (UniProt Q14994). Kind of test: qHTS assay to identify small molecule antagonists of the constitutive androstane receptor (CAR) signaling pathway (AID 1224838). Further: nearly all actives have a fitted effect of over 40% in size. Further: potency means the concentration at half of the fitted maximal effect. In a few lines: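 CITCO-stimulated (50 nM final) HepG2 cells stably transfected with hCAR and CYP2B6-2.2kb luciferase were exposed to compounds at 15 concentrations for 24 h at 37 C/5% CO2. A luciferase reagent was added and luminescence recorded after 30 min.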

The target is the same in test [4]. In words: qHTS assay to identify small molecule agonists of the constitutive androstane receptor (CAR) signaling pathway (AID 1224839). Further: nearly all actives have a fitted effect of over 15% in size. Further: potency means the concentration at half of the fitted maximal effect. The gist of the method: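 HepG2 cells stably co-transfected with hCAR and a CYP2B6-2.2kb luciferase reporter; compounds at 15 concentrations with 0.75 uM PK11195 present. After 24 hr at 37 C, luciferase read by ONE-Glo luminescence.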

Test [5] in a line: qHTS assay to identify small molecule antagonists of the estrogen related receptor signaling pathway with the pleiotropic PPARgamma coactivator (PGC) from Tox21 10K library - cell viability counter screen (AID 1224840; active means well fitted cell-killing curve with a large enough effect in the repeat runs, not every such curve was filed as active; further: nearly all actives have a fitted effect of over 40% in size; further: potency means the concentration at half of the fitted maximal effect). In a few lines:
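Viability counter screen, PGC/ERR cells: 17.5 h compound exposure at 37 C, CellTiter-Fluor fluorescence endpoint.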

A short description of test [6]: qHTS assay to identify small molecule agonists of the hypoxia (HIF-1) signaling pathway - cell viability counter screen (AID 1224844; calls by dose curve; further: nearly all actives have a fitted effect of over 50% in size; further: potency means the concentration at half of the fitted maximal effect). In a few lines:
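Same wells as the HIF-1 reporter screen; ME-180 cells carrying HRE-bla, 17 hr treatment at 37C; CellTiter-Glo luminescence read after 30 min at room temperature.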

The nature of test [7]: A CellTox Green Cytotoxicity Assay to monitor cytotoxicity in HEK293 cells - 0 hour (AID 1224869). Further: nearly all actives have a fitted effect of over 50% in size. The gist of the method:
(§1)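 Homogeneous no-lysis format: HEK293 cell suspension mixed with CellTox Green reagent, seeded, incubated 5 h at 37 C/5% CO2, then dosed by pintool with compound in DMSO.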

Test [8] in a line: qHTS RealTime-Glo MT Cell Viability Assay in HepG2 cells - 40 hour (AID 1224870). Further: nearly all actives have a fitted effect of over 50% in size. Further: potency means the concentration at half of the fitted maximal effect. In a few lines: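 HepG2 cells (600/well) mixed with RealTime-Glo MT reagent, settled 5 h at 37 C/5% CO2 before compound addition. Nonlytic NanoLuc luminescence from viable-cell prosubstrate reduction read repeatedly during 40 h treatment at 37 C.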
Test [9] is described as follows: A CellTox Green Cytotoxicity Assay to monitor cytotoxicity in HEK293 cells - 40 hour (AID 1224871). Further: nearly all actives have a fitted effect of over 45% in size. Further: potency means the concentration at half of the fitted maximal effect. In a few lines:
as §1

Test [10] in a line: qHTS RealTime-Glo MT Cell Viability Assay in HEK293 cells - 16 hour (AID 1224872). Further: nearly all actives have a fitted effect of over 50% in size. Further: potency means the concentration at half of the fitted maximal effect. The gist of the method: (§2)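 Nonlytic real-time viability readout: viable cells convert prosubstrate to NanoLuc substrate, giving luminescence proportional to live cell number. HEK293, 600 cells/well, compound added after 5 h, continuous culture at 37 C.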
Test [11] in a line: qHTS assay to identify small molecule agonists of the estrogen related receptor signaling pathway with the pleiotropic PPARgamma coactivator (PGC) from Tox21 10K library (AID 1224842). Further: nearly all actives have a fitted effect of over 15% in size. In a few lines: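 PGC/ERR reporter cell line, 2,000 cells per well, incubated 6 h at 37 C before 23 nL compound in DMSO was added. After 18 h at 37 C, One-Glo luminescence read following 30 min at room temperature.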

The target in test [12] is Thyrotropin receptor (Homo sapiens) (UniProt P16473). In words: qHTS assay to identify small molecule agonists of the thyroid stimulating hormone receptor (TSHR) signaling pathway (AID 1224843; calls by dose curve; further: nearly all actives have a fitted effect of over 45% in size). In a few lines:
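Agonist-mode screen: TSHR HEK293 cells received test chemicals for half an hour at room temperature, then HTRF cAMP detection reagents for one hour prior to fluorescence measurement. Each chemical ran as a 15-concentration series, triplicated.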

The nature of test [13]: qHTS assay to identify small molecule agonists of H2AX - cell viability counter screen (AID 1224847; calls by dose curve; further: nearly all actives have a fitted effect of over 30% in size; further: potency means the concentration at half of the fitted maximal effect). In a few lines: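 CHO-K1 cells plated overnight at 37C, then exposed 3 h at 37C to compounds at 15 concentrations (0.76% DMSO final). Viability by CellTiter-Glo luminescence after 30 min at room temperature.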
A short description of test [14]: qHTS assay to identify small molecule antagonists of the estrogen related receptor (ERR) signaling pathway from Tox21 library (AID 1224848). Further: nearly all actives have a fitted effect of over 50% in size. Further: potency means the concentration at half of the fitted maximal effect. In a few lines: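 Quantitative high-throughput format: ERR reporter cells (2,000/well) pre-incubated 6 h, treated 18 h at 37 C with compounds in DMSO alongside positive and negative controls, then read by ONE-Glo luminescence.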

Test [15] can be described thus: qHTS assay to identify small molecule agonists of the estrogen related receptor (ERR) signaling pathway from Tox21 library (AID 1224849; calls by dose curve; further: nearly all actives have a fitted effect of over 15% in size). As to conditions: ERR reporter cell line, ONE-Glo luciferase, 18 h; at 92.4 µM (top of the series) unless noted. In a few lines:
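Reporter cells (ERR, NTP source) treated with Tox21 10K compounds 18 h, 37 C. Readout: ONE-Glo luminescence, 30 min RT.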

A short description of test [16]: qHTS RealTime-Glo MT Cell Viability Assay in HepG2 cells - 24 hour (AID 1224867). Further: nearly all actives have a fitted effect of over 50% in size. Further: potency means the concentration at half of the fitted maximal effect. The gist of the method: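 Luminescence read-out: viable HepG2 cells reduce a prosubstrate to a NanoLuc substrate, giving a signal proportional to live cell number. Reads taken at 0, 8, 16, 24, 32 and 40 h of compound exposure at 37 C.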
The nature of test [17]: qHTS RealTime-Glo MT Cell Viability Assay in HEK293 cells - 32 hour (AID 1224868). Further: nearly all actives have a fitted effect of over 50% in size. Further: potency means the concentration at half of the fitted maximal effect. In a few lines: as §2
A short description of test [18]: qHTS assay to identify small molecule antagonists of the estrogen related receptor signaling pathway with the pleiotropic PPARgamma coactivator (PGC) from Tox21 10K library (AID 1224841; call rule not given here). The gist of the method: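 In the PGC/ERR line, DMSO solutions of test chemicals are pin-delivered to 2,000 cells/well six hours after dispensing. Following eighteen hours' incubation, One-Glo reagent is added and luminescence recorded.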

Test [19] in a line: qHTS assay to identify small molecule agonists of H2AX (AID 1224845; active means well fitted activation curve with a large enough effect in the signal ratio in the repeat runs, not every such curve was filed as active; the % refers to the signal ratio). The gist of the method:
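Wild-type CHO-K1 cells, plated overnight, exposed 3hr at 37C to 15 concentrations (0.76% DMSO final). Lysed, then HTRF anti-pH2AX (S139) cryptate and anti-H2AX-d2 antibodies, 24 hr room temperature; 665/620 nm emission read.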

A short description of test [20]: qHTS assay to identify small molecule agonists of the hypoxia (HIF-1) signaling pathway (AID 1224846; active means well fitted activation curve with a large enough effect in the signal ratio in the repeat runs, not every such curve was filed as active; the % refers to the signal ratio). The gist of the method:
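In ME-180 cells bearing an HRE-bla construct, 17 h treatment with DMSO-dissolved compounds at 37C was followed by CCF4-AM loading to quantify reporter induction.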

A number with no mark means an inactive call. Results filed as inconclusive are left out. The source made the active and inactive calls. Unless noted, the call rests on the fitted dose curve; in most records, active means well fitted curve in the direction sought with a large enough effect in the repeat runs; inconclusive means weak or mixed curves; inactive means no such curve, though single readings can be large; an effect the other way counts as inactive or inconclusive.
On the % scale 0 is the no-effect control and ±100 the full control effect.

Thyrotropin receptor (Homo sapiens), sequence (P16473 whole entry, looked up): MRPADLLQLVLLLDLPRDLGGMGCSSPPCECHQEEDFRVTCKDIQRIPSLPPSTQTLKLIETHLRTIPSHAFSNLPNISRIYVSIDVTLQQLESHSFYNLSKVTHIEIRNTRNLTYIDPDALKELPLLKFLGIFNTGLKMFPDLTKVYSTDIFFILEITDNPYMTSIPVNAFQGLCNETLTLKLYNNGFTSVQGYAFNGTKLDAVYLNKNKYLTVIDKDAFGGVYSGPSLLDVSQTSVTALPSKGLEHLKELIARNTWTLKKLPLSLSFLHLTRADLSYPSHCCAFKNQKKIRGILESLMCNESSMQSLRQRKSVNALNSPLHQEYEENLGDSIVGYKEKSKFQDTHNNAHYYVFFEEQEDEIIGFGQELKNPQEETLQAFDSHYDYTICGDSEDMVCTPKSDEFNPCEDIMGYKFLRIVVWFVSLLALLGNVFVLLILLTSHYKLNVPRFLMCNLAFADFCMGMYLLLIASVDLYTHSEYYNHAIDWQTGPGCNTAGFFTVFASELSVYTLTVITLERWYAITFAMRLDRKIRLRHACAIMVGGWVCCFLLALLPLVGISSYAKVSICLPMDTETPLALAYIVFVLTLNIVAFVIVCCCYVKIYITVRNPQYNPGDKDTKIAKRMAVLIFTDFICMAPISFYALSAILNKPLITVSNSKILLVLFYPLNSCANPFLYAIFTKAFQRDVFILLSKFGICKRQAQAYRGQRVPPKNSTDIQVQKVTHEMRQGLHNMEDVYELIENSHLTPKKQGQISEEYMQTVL
Nuclear receptor subfamily 1 group I member 3 (Homo sapiens), sequence (Q14994 whole entry, looked up): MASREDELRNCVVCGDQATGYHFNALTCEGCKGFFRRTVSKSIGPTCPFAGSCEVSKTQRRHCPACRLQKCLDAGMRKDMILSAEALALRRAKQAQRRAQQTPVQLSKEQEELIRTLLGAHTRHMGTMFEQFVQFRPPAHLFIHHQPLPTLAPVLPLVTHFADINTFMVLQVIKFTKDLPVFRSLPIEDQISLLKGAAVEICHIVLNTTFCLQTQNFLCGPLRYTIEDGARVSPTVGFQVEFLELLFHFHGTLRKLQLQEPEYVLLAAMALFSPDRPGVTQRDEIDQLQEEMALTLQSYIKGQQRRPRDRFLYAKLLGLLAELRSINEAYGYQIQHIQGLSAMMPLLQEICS

`O=C(Oc1ccccc1)c1cccc(C(=O)Oc2ccccc2)c1`: the Potency entry in test [1], in test [2], in test [3], in test [5], in test [6] and in test [7] was “inactive” in each case. Besides, the Potency entry in [8], in test [9] and in test [10] was “inactive” throughout. Moreover, the Potency in [4] was 1.44 µM (active).

As for `O=C1NCN(c2ccccc2)C12CCN(CCCC(c1ccc(F)cc1)c1ccc(F)cc1)CC2`, the Potency in test [1] is 16.8 µM (active); in test [2] it was 13.3 µM (active); in test [3], 13.3 µM (active); in [6], 10.7 µM (active); in [13], 49.2 µM (active); in test [14], 21.1 µM (active). Further, the Potency in test [16] is 6.74 µM (active); in [17] it was 19 µM (active); in [8], 6.74 µM (active); in test [9], 23.9 µM (active); in test [10] it was 19 µM (active). Moreover, the Potency result in test [4], in test [11], in test [12] and in test [7] was “inactive” in each case. In addition, the activity change, positive = activation in test [15] was -32.9% [at 42.5 µM].

Consider `CCc1cccc(CC)c1NC(=O)C(=O)O`, for which the Potency entry in test [1], in test [2], in test [3], in [5], in [18] and in test [11] was “inactive” each time. The Potency result in test [12], in test [6], in [19], in test [13], in test [14] and in [16] was “inactive” throughout. Also, the Potency entry in [7], in [8], in test [9] and in test [10] was “inactive” in each case. Also, the compound was classed as inactive in test [20]. The activity change, positive = activation in [15] was -1.7%.

With `CS(C)(=O)=O`, the Potency entry in test [1], in test [2], in test [3], in test [5], in [11] and in [12] was “inactive” in each case. Moreover, the Potency result in test [19], in [13], in test [14], in [16], in [17] and in [8] was “inactive” in each case. In test [10], the Potency result is “inactive”.

For `CCO[Si](CCCSSSSCCC[Si](OCC)(OCC)OCC)(OCC)OCC`, the Potency result in test [1], in test [2], in test [3], in [4], in [5] and in [16] was “inactive” in each case. Also, the Potency result in [17], in test [7], in test [8] and in test [10] was “inactive” in each case.

For the compound `N#CSCSc1nc2ccccc2s1`, the Potency in [1] is 61.1 µM (active); in test [2], 27.3 µM (active); in test [3], 30.6 µM (active); in [5], 61.1 µM (active); in test [17], 19.5 µM (active); in test [8], 24.5 µM (active). For the same compound, the figures for the Potency in [9] and in test [10] were 11 µM (active) and 15.5 µM (active), respectively. Further, the Potency entry in test [4] and in [7] was “inactive” in each case.

For `CCCCCCCC/C=C\CCCCCCCC(=O)N(C)CC(=O)O`, the Potency entry in test [1], in test [2], in test [3], in test [4], in [18] and in test [11] was “inactive” throughout. In addition, the Potency entry in test [16], in test [7] and in test [8] was “inactive” each time. Also, the Potency in test [13] was 101 µM (active); in test [9], 34.7 µM (active). Also, the activity change, positive = activation in test [15] was -30%.

For the compound `C[C@@]12C(=O)OC(=O)[C@]1(C)C1CCC2O1`, the Potency was 1.68 µM (active) in test [1]; 1.33 µM (active) in test [2]; 0.668 µM (active) in test [3]; 4.77 µM (active) in [16]; 1.69 µM (active) in [8]; 5.35 µM (active) in test [10]. In addition, the Potency entry in [4], in [7] and in test [9] was “inactive” throughout.

For the compound `COC(=O)NCCC[Si](OC)(OC)OC`, the Potency entry in [1], in [2], in [3], in [5], in [18] and in [11] was “inactive” throughout. Moreover, the Potency entry in [12], in [14], in [17], in [7], in [8] and in test [10] was “inactive” in each case. For the same compound, the activity change, positive = activation in [15] is -7.77%.
